According to PubChem BioAssay (NCATS):
“And” between values parts separate entries of the source, which are not always exact repeats. Equal entries are not always repeated. Inconclusive results are not listed. The source made the active and inactive calls. Unless noted, the call rests on the fitted dose curve; in most records, active means well fitted curve in the direction sought with a large enough effect; inconclusive means small, poorly fitted or top-dose-only effect, or another doubt; inactive means no such curve, though single readings can be large; an effect the other way counts as inactive or inconclusive.

Assays:
[1] = Cell Viability - H-4-II-E (AID 543); further: nearly all actives have a fitted effect of over 35% in size; further: potency means the concentration at half of the fitted maximal effect
Outline: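 Rat hepatoma H-4-II-E cells, 1500 per well, treated 40 h at 37 °C in complete medium. Cellular ATP read by CellTiter-Glo luminescence; AC50 from Hill fits of concentration-response.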

[2] = Cell Viability - Mesenchymal (AID 546);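 further: cells exposed to compound for 40 hours before reading; 0% = DMSO only and -100% = 100 µM tamoxifen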
Outline: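 AC50 values reflect the drop in intracellular ATP in a human kidney mesenchymal line derived from normal glomeruli. Treatment lasts 40 hr at 37 °C in complete medium, and the signal comes from CellTiter-Glo luminescence.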

[3] = Cellular Toxicity (caspase-3) BJ (AID 658);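 further: 0% = DMSO basal and 100% = 10 µM staurosporine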
Outline: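 Readout: Caspase-Glo 3/7 luminescence increase in BJ cells after 16 hr treatment at 37 °C. Staurosporine and tamoxifen served as positive controls; AC50 values came from Hill modelling of data normalized to DMSO and 10 uM staurosporine.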

[4] = Cellular Toxicity (caspase-3) SK-N-SH (AID 661);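 further: 0% = DMSO basal and 100% = 10 µM staurosporine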
Outline: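 Human SK-N-SH neuroblastoma cells, 1500/well, were exposed to compounds for 16 hours at 37 °C. Caspase-Glo 3/7 luminescence was normalized to DMSO (basal) and 10 uM staurosporine (100%), and AC50 came from a Hill fit.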

[5] = Cellular Toxicity (caspase-3) H-4-II-E (AID 663); conditions: Potency: caspase-3 activation;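 further: cells exposed to compound for 16 hr before readout; 0% = DMSO basal and 100% = 100 µM tamoxifen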
Outline: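 Apoptosis induction is scored as increased luminescence from caspase 3/7 substrate cleavage in rat hepatoma H-4-II-E cells exposed to compound for 16 hr. Activity is scaled between DMSO and 100 uM tamoxifen.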

[6] = Cellular Toxicity (caspase-3) N2a (AID 665);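 further: compound exposure lasted 16 h at 37 °C before readout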
Outline: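 Mouse N2a neuroblastoma cells, 1500 per well, treated 16 h at 37 °C in complete medium; caspase-3/7 activity by Caspase-Glo luminescence after 1 h. Normalized to DMSO and 10 uM staurosporine; AC50 from Hill fits.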

[7] = Cellular Toxicity (caspase-3) NIH 3T3 (AID 666);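 further: caspase signal read after 16 h compound exposure; 0% = DMSO basal and 100% = 100 µM tamoxifen stimulation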
Outline: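 Mouse NIH 3T3 fibroblasts (1000/well) treated 16 h at 37 C; caspase-3/7 activity measured by Caspase-Glo 3/7 luminescence after 20 min. Normalized to DMSO and 100 uM tamoxifen; AC50 from Hill fits.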

[8] = Cellular Toxicity (caspase-3) Renal Proximal Tubule (AID 667);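 further: cells exposed to compound for 16 hours at 37 °C before detection; 0% = DMSO basal and 100% = 10 µM staurosporine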
Outline: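 Primary rat proximal tubule cells, 1000/well, 5 h plating at 37 °C, then compound 16 h at 37 °C. Caspase-Glo 3/7 reagent, 1 h RT, luminescence. Normalized to DMSO (basal) and 10 uM staurosporine (100%); Hill-fit AC50.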

[9] = Cell Viability - LYMP2-019 (AID 973); further: nearly all actives have a fitted effect of over 55% in size; further: potency means the concentration at half of the fitted maximal effect
Outline: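 Human lymphoblastoid LYMP2-019 cells (2500/well) preincubated 5 h at 37 C, then treated 24 h at 37 C in complete medium. Viability by CellTiter-Glo ATP luminescence after 30 min at room temperature; AC50 from Hill fits.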

[10] = Cell Viability - LYMP2-023 (AID 975);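 further: cellular ATP measured by luciferase luminescence as viability proxy; series mostly up to about 92 µM; plate controls were DMSO only for no effect and 92 µM tetraoctylammonium bromide control for full effect; nearly all actives have a fitted effect of over 55% in size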
Outline: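 LYMP2-023 human lymphoblastoid cells, 2500/well, preincubated 5 hr at 37 C, then compound-treated 24 hr at 37 C in complete medium. CellTiter-Glo luminescence (ATP) after 30 min at room temperature; AC50 from Hill-equation fits; tetraoctylammonium bromide positive control.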

[11] = Cell Viability - LYMP2-006 (AID 978); further: nearly all actives have a fitted effect of over 60% in size; further: potency means the concentration at half of the fitted maximal effect
Outline: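 Human lymphoblastoid cells, 2500 per well, were preincubated 5 hr at 37 C, then exposed to compounds for 24 hr at 37 C in complete medium. Viability was read as intracellular ATP by CellTiter-Glo luminescence; AC50 from Hill-equation fits of qHTS concentration-response data.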

[12] = Cell Viability - LYMP2-007 (AID 979);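 further: cells exposed to compound for 24 h before reading; nearly all actives have a fitted effect of over 60% in size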; further: potency means the concentration at half of the fitted maximal effect
Outline: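 Human lymphoblastoid LYMP2-007 cells (2500/well) preincubated 5 h at 37 C, then treated 24 h at 37 C in complete medium. Viability by CellTiter-Glo ATP luminescence after 30 min at room temperature; AC50 from Hill fits.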

[13] = Cell Viability - LYMP2-008 (AID 980); further: on the % scale 0 is the no-effect control and ±100 the full control effect; nearly all actives have a fitted effect of over 60% in size
Outline: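 LYMP2-008 lymphoblastoid cells (2500/well) plated 5 h, then treated 24 h at 37 C in complete medium. Viability read as intracellular ATP by CellTiter-Glo luminescence after 30 min at room temperature; AC50 from Hill fits.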

[14] = Cell Viability - LYMP2-014 (AID 983);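 further: series mostly up to about 92 µM; plate controls were DMSO only for no effect and 92 µM tetraoctylammonium bromide for full effect; nearly all actives have a fitted effect of over 50% in size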
Outline: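 LYMP2-014 human lymphoblastoid cells, 2500/well, treated 24 h at 37 C in complete medium; viability by CellTiter-Glo ATP luminescence after 30 min at room temperature. AC50 from Hill fits of qHTS concentration-response; tetraoctylammonium bromide positive control.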

[15] = Cell Viability - LYMP2-020 (AID 986);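 further: series mostly up to about 92 µM; plate controls were DMSO only for no effect and tetraoctylammonium bromide at 92 µM for full effect; nearly all actives have a fitted effect of over 55% in size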
Outline: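 Human lymphoblastoid LYMP2-020 cells (2500/well) preincubated 5 h at 37 C, then treated 24 h at 37 C. Viability measured as intracellular ATP by CellTiter-Glo luminescence after 30 min at room temperature; AC50 from Hill fits.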

[16] = target: Peroxisome proliferator-activated receptor gamma (Homo sapiens) (UniProt P37231); experiment: qHTS assay for small molecule agonists of peroxisome proliferator-activated receptor gamma signaling (AID 588536; active means well fitted curve in the direction sought with a large enough effect in the signal ratio, with a control signal flat, not every such curve was filed as active; the % refers to the signal ratio;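 further: 0% = DMSO basal wells and 100% = rosiglitazone at 2 µM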)
Chain of Peroxisome proliferator-activated receptor gamma (Homo sapiens) (P37231 whole entry, looked up): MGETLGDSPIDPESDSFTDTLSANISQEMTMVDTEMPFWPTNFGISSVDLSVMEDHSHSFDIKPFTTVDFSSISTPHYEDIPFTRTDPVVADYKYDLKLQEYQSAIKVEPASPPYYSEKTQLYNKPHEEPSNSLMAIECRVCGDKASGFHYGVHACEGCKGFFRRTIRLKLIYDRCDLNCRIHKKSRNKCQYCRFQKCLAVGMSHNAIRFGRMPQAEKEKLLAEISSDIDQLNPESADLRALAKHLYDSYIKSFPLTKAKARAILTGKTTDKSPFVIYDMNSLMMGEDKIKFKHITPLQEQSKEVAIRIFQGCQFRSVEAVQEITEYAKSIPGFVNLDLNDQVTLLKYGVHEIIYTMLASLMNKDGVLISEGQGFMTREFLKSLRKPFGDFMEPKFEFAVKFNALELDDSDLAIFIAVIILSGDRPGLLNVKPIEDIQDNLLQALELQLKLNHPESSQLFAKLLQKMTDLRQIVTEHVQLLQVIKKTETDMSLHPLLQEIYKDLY
Outline: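 Ratiometric blue/green fluorescence (405 nm excitation; 460 and 530 nm emission) from CCF4-loaded HEK293 reporter cells serves as signal. Exposure to test compounds lasts 16 h at 37 C in medium containing 1% charcoal/dextran-treated serum.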

[17] = target: Voltage-gated inwardly rectifying potassium channel KCNH2 (Homo sapiens) (UniProt Q12809); experiment: qHTS Assay for Small Molecule Inhibitors of the Human hERG Channel Activity (AID 588834);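 further: top concentration of the series differs between compounds; on the % scale 0 is the no-effect control and ±100 the full control effect; lower thallium flux fluorescence means stronger hERG block; nearly all actives have a fitted effect of over 50% in size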
Chain of Voltage-gated inwardly rectifying potassium channel KCNH2 (Homo sapiens) (Q12809 whole entry, looked up): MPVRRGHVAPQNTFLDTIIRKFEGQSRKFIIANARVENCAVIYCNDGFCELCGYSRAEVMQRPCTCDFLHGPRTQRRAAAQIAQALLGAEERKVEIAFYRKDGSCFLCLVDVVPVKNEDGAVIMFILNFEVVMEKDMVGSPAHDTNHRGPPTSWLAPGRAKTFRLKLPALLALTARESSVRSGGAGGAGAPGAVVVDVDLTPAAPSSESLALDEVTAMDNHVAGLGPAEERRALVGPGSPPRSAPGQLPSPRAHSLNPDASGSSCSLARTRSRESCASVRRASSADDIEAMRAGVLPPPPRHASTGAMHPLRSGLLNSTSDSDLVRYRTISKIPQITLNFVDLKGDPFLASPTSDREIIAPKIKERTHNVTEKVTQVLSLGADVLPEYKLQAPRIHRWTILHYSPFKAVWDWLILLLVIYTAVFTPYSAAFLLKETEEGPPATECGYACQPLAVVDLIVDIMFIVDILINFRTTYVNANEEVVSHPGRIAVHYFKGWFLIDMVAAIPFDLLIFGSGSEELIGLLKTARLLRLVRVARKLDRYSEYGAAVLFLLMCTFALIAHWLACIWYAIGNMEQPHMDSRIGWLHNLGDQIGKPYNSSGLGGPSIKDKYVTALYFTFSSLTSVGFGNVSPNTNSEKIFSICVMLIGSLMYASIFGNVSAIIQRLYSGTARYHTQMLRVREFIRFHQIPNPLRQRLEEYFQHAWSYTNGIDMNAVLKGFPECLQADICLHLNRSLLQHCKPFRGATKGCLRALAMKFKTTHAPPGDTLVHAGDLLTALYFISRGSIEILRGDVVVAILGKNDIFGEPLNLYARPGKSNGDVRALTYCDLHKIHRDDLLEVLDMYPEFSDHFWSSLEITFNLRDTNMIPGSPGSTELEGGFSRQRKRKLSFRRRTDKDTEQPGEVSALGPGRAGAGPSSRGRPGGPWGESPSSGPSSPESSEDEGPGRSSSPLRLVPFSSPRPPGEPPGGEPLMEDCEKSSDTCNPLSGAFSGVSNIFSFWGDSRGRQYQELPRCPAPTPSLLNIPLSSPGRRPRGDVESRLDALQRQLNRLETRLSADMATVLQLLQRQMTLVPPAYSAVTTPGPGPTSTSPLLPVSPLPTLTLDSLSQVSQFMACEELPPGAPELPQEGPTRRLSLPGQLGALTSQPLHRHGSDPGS
Outline: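 U2OS cells transduced with hERG via BacMam (MOI ~100), plated 2000/well, loaded with FluxOR thallium dye, compound ~10 min, then stimulation buffer; fluorescence decrease read kinetically; AC50 from Hill fits.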

[18] = Cell Viability - HUV-EC-C (AID 542); further: nearly all actives have a fitted effect of over 35% in size; further: potency means the concentration at half of the fitted maximal effect
Outline: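 HUV-EC-C human vascular endothelial cells, 1000/well, exposed to compound for 40 hr at 37 °C in complete medium. Intracellular ATP was read by CellTiter-Glo luminescence. AC50 came from Hill-equation fits of concentration-response data.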

[19] = qHTS assay for cell viability of HEK293 cells (AID 743288); conditions: ATP luminescence (CellTiter-Glo), 18 h, active compounds read low; further: on the % scale 0 is the no-effect control and ±100 the full control effect; nearly all actives have a fitted effect of over 50% in size
Outline: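 Parental HEK293 cells were seeded at 2,000 cells/well, rested at least 5 h at 37 C, then exposed to compounds in DMSO for 18 h at 37 C. Viability was read as ATP-dependent luciferase luminescence after 30 min at room temperature.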

[20] = target: Nuclear receptor subfamily 1 group I member 2 (Rattus norvegicus) (UniProt Q9R1A7); experiment: qHTS assay for small molecule activators of the rat pregnane X receptor (rPXR) signaling pathway (AID 651751; call rule not given here; further: 0% is about no effect); conditions: rPXR reporter cells, luciferase (One-Glo), 24 h
Chain of Nuclear receptor subfamily 1 group I member 2 (Rattus norvegicus) (Q9R1A7 whole entry, looked up): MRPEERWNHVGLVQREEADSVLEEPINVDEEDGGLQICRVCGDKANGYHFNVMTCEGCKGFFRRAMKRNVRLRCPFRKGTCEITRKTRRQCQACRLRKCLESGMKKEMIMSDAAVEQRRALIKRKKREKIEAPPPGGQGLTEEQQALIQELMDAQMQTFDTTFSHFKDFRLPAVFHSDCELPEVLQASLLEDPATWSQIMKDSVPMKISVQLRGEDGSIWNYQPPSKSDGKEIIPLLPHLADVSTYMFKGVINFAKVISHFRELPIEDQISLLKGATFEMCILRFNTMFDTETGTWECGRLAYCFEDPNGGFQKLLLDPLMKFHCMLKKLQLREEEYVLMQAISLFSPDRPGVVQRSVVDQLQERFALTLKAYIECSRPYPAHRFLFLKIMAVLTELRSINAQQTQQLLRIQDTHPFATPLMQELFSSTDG

Nc1cc(Cl)ccc1O
inactive: Potency [1] | Potency [2] | outcome [3] | Potency [4] | Potency [5] | outcome [6] | Potency [7] | outcome [8] | Potency [9] | Potency [10] | Potency [11] | Potency [12] | Potency [13] | Potency [14] | Potency [15] | outcome [16] | Potency [17]

Cc1ccc([N+](=O)[O-])cc1
inactive: Potency [18] | Potency [1] | Potency [2] | outcome [3] | Potency [4] | Potency [5] | Potency [9] | Potency [10] | Potency [12] | Potency [14] | Potency [15] | outcome [16] | Potency [17] | max response [19] 0.535% | max response [20] 3.32%

CC(C)[N+](=O)[O-]
inactive: Potency [18] | Potency [1] | Potency [4] | Potency [5] | outcome [6] | Potency [7] | outcome [8] | Potency [9] | Potency [10] | Potency [11] | Potency [12] | Potency [13] | Potency [14] | outcome [16] | max response [20] 1.27%

ClCC(Cl)Cl
inactive: Potency [18] | Potency [1] | Potency [2] | outcome [3] | Potency [5] | outcome [6] | Potency [7] | outcome [8] | Potency [9] | Potency [10] | Potency [11] | Potency [12] | Potency [13] | Potency [15] | outcome [16] | Potency [17] | max response [19] -18.4% | max response [20] -0.324%

C[N+](=O)[O-]
inactive: Potency [18] | Potency [1] | Potency [2] | outcome [3] | Potency [4] | Potency [5] | outcome [6] | Potency [7] | outcome [8] | Potency [9] | Potency [10] | Potency [12] | Potency [14] | Potency [15] | outcome [16] | Potency [17] | max response [19] 4.12%

O=[N+]([O-])c1ccccc1CCl
inactive: Potency [18] | Potency [2] | Potency [5] | Potency [7] | Potency [14] | outcome [16] | Potency [17] | max response [19] 2.01% | max response [20] 5.58%
active: Potency [9] 63.1 µM

ClCc1ccccn1
inactive: Potency [18] | Potency [1] | Potency [2] | Potency [5] | outcome [6] | Potency [7] | outcome [8] | Potency [9] | Potency [10] | Potency [11] | Potency [12] | Potency [13] | Potency [15] | outcome [16] | Potency [17] | max response [19] 1.66% and -12.2% | max response [20] 2.99% and 8.15%

CN(C)c1ccc(N)cc1
inactive: Potency [2] | Potency [4] | Potency [5] | Potency [7] | outcome [16]
active: Potency [18] 31.6 µM | Potency [1] 50.1 µM | Potency [9] 50.1 µM | Potency [11] 50.1 µM | Potency [12] 50.1 µM

Nc1cc(Cl)ccc1Cl
inactive: Potency [18] | Potency [1] | Potency [2] | outcome [3] | Potency [4] | Potency [5] | outcome [6] | Potency [7] | outcome [8] | Potency [9] | Potency [10] | Potency [11] | Potency [12] | Potency [14] | Potency [15] | Potency [17] | max response [19] 7.64% | max response [20] 4.7%

ClC(Br)Br
inactive: Potency [18] | Potency [1] | Potency [2] | outcome [3] | Potency [4] | outcome [6] | Potency [7] | outcome [8] | Potency [9] | Potency [11] | Potency [12] | Potency [14] | Potency [15] | outcome [16] | Potency [17] | max response [19] 0.132% | max response [20] 0.757%

C=C(C)CCl
inactive: Potency [1] | Potency [2] | outcome [3] | Potency [4] | Potency [5] | outcome [6] | Potency [7] | outcome [8] | Potency [11] | Potency [13] | Potency [15] | outcome [16] | Potency [17] | max response [19] -1.82% | max response [20] -1.42%

NC1CCC(CC2CCC(N)CC2)CC1 (configuration not stated)
inactive: Potency [18] | Potency [1] | Potency [2] | outcome [3] | Potency [4] | Potency [5] | outcome [8] | Potency [9] | Potency [10] | Potency [11] | Potency [12] | Potency [13] | Potency [14] | Potency [15] | outcome [16] | Potency [17] | max response [19] 7.87% and 2.31% | max response [20] 5.41% and 4.82%

CN(C)C(=O)Nc1cccc(C(F)(F)F)c1
inactive: Potency [18] | Potency [1] | Potency [2] | outcome [3] | Potency [4] | Potency [5] | Potency [7] | outcome [8] | Potency [9] | Potency [10] | Potency [11] | Potency [12] | Potency [13] | Potency [14] | Potency [15] | outcome [16] | Potency [17] | max response [20] 16.9% and 5.91%

O=[N+]([O-])c1ccc(O)c([N+](=O)[O-])c1
inactive: Potency [18] | Potency [2] | outcome [3] | Potency [4] | Potency [5] | outcome [6] | Potency [7] | outcome [8] | Potency [9] | Potency [10] | Potency [12] | Potency [13] | Potency [14] | Potency [15] | outcome [16] | Potency [17] | max response [19] -1.57%

ClC(Cl)(Cl)C(Cl)(Cl)Cl
inactive: Potency [1] | Potency [2] | outcome [3] | outcome [6] | Potency [7] | outcome [8] | Potency [9] | Potency [10] | Potency [12] | Potency [13] | outcome [16] | max response [19] 3.22% | max response [20] 6.05%

Nc1cccc(Cl)c1
inactive: Potency [18] | Potency [1] | Potency [2] | outcome [3] | Potency [4] | Potency [5] | outcome [6] | Potency [7] | outcome [8] | Potency [11] | Potency [13] | Potency [14] | Potency [15] | outcome [16] | Potency [17] | max response [19] -8.5% | max response [20] 1.89%
